Measurements: PubChem BioAssay (NCATS)
Inconclusive results are not listed. Where a call stands in place of a potency, no number is given. Values without a mark were called inactive. Active and inactive are the calls of the source. Calls come from the whole dose curve; as a rule, active = well fitted inhibition curve with a large enough effect; inconclusive = small, poorly fitted or top-dose-only effect; inactive = flat fitted curve, though single readings scatter.

What was measured:
Assay in all cases: qHTS profiling for inhibitors of Plasmodium falciparum proliferation (AID 504749); note: nearly all actives have a fitted effect of over 60% in size
Details in all cases: P. falciparum in erythrocytes, SYBR Green DNA, 72 h; series mostly up to 28.7 µM
CP201 = test system: CP201
In short: (§1)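 SYBR Green fluorescence (ex 485 nm, em 535 nm) reports parasite DNA after 72 h compound exposure of infected red cells at 0.3% parasitemia, 2.5% hematocrit; signal normalized to 0.29 uM artemisinin and vehicle wells.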

CP211 = test system: CP211
In short: as §1

CP215 = test system: CP215
In short: as §1

CP217 = test system: CP217
In short: as §1

CP237 = test system: CP237
In short: as §1

CP238 = test system: CP238
In short: as §1

CP247 = test system: CP247
In short: as §1

CP250 = test system: CP250
In short: as §1

CP252 = test system: CP252
In short: as §1

CP260 = test system: CP260
In short: as §1

CP262 = test system: CP262
In short: as §1

CP266 = test system: CP266
In short: as §1

CP286 = test system: CP286
In short: as §1

CP256 = test system: CP256
In short: as §1

CP265 = test system: CP265
In short: as §1

CP268 = test system: CP268
In short: as §1

CP269 = test system: CP269
In short: as §1

CP291 = test system: CP291
In short: as §1

CP194 = test system: CP194
In short: as §1

CP203 = test system: CP203
In short: as §1
Potency is the fitted concentration of half-maximal effect.

Question: Which Potency (CP201) does the source give for `COc1ccc2c(c1)C13CCCC[C@@H]1C(C2)N(C)CC3` (stereo not given in full) here?
Answer: Its Potency is “inactive”.

Question: And the Potency (CP211)?
Answer: The Potency was “inactive”.

Question: And the Potency (CP215)?
Answer: The Potency was “inactive”.

Question: And the Potency (CP217)?
Answer: The Potency was “inactive”.

Question: And the Potency (CP237)?
Answer: The Potency was “inactive”.

Question: And the Potency (CP238)?
Answer: The Potency was “inactive”.

Question: What about the Potency (CP247) of the same compound?
Answer: The Potency was “inactive”.

Question: What about the Potency (CP250) of the same compound?
Answer: Its Potency is “inactive”.

Question: And the Potency (CP252)?
Answer: The Potency was “inactive”.

Question: And the Potency (CP260)?
Answer: The Potency was 11.2 µM (active).

Question: And the Potency (CP262)?
Answer: The Potency was “inactive”.

Question: And the outcome (CP266)?
Answer: The outcome was “inactive”.

Question: What about the Potency (CP286) of the same compound?
Answer: Its Potency is “inactive”.

Question: For `Clc1ccc(C(c2ccc(Cl)cc2)C(Cl)(Cl)Cl)cc1`, which Potency (CP201) is on record?
Answer: Its Potency is “inactive”.

Question: What about the Potency (CP211) of the same compound?
Answer: The Potency was “inactive”.

Question: And the Potency (CP217)?
Answer: Its Potency is “inactive”.

Question: And the Potency (CP238)?
Answer: Its Potency is “inactive”.

Question: And the Potency (CP247)?
Answer: Its Potency is “inactive”.

Question: What about the Potency (CP250) of the same compound?
Answer: Its Potency is “inactive”.

Question: And the Potency (CP252)?
Answer: Its Potency is “inactive”.

Question: And the Potency (CP256)?
Answer: The Potency was “inactive”.

Question: What about the Potency (CP260) of the same compound?
Answer: Its Potency is “inactive”.

Question: And the Potency (CP262)?
Answer: The Potency was “inactive”.

Question: What about the Potency (CP265) of the same compound?
Answer: Its Potency is “inactive”.

Question: What about the outcome (CP266) of the same compound?
Answer: The outcome was “inactive”.

Question: And the Potency (CP268)?
Answer: The Potency was “inactive”.

Question: And the Potency (CP269)?
Answer: Its Potency is “inactive”.

Question: And the Potency (CP286)?
Answer: The Potency was “inactive”.

Question: And the Potency (CP291)?
Answer: Its Potency is “inactive”.

Question: With `O=P1(N(CCCl)CCCl)NCCCO1` (stereo not given) as the compound, how does the Potency (CP194) read?
Answer: The Potency was “inactive”.

Question: And the Potency (CP201)?
Answer: Its Potency is “inactive”.

Question: What about the Potency (CP203) of the same compound?
Answer: Its Potency is “inactive”.

Question: And the Potency (CP211)?
Answer: Its Potency is “inactive”.

Question: What about the Potency (CP215) of the same compound?
Answer: Its Potency is “inactive”.

Question: And the Potency (CP217)?
Answer: Its Potency is “inactive”.

Question: What about the Potency (CP237) of the same compound?
Answer: Its Potency is “inactive”.

Question: What about the Potency (CP238) of the same compound?
Answer: Its Potency is “inactive”.

Question: What about the Potency (CP247) of the same compound?
Answer: Its Potency is “inactive”.

Question: And the Potency (CP250)?
Answer: Its Potency is “inactive”.

Question: What about the Potency (CP252) of the same compound?
Answer: The Potency was “inactive”.

Question: And the Potency (CP260)?
Answer: Its Potency is “inactive”.

Question: And the Potency (CP262)?
Answer: Its Potency is “inactive”.

Question: What about the Potency (CP265) of the same compound?
Answer: The Potency was “inactive”.

Question: And the outcome (CP266)?
Answer: The outcome was “inactive”.

Question: And the Potency (CP268)?
Answer: The Potency was “inactive”.

Question: What about the Potency (CP269) of the same compound?
Answer: The Potency was “inactive”.

Question: And the Potency (CP286)?
Answer: Its Potency is “inactive”.

Question: And the Potency (CP291)?
Answer: The Potency was “inactive”.

Question: For `O=C1c2ccccc2C(=O)c2ccccc21`, which Potency (CP194) is on record?
Answer: The Potency was “inactive”.

Question: What about the Potency (CP201) of the same compound?
Answer: Its Potency is “inactive”.

Question: And the Potency (CP203)?
Answer: Its Potency is “inactive”.

Question: What about the Potency (CP211) of the same compound?
Answer: The Potency was “inactive”.

Question: What about the Potency (CP215) of the same compound?
Answer: Its Potency is “inactive”.

Question: What about the Potency (CP217) of the same compound?
Answer: Its Potency is “inactive”.

Question: And the Potency (CP237)?
Answer: Its Potency is “inactive”.

Question: And the Potency (CP238)?
Answer: The Potency was “inactive”.

Question: And the Potency (CP247)?
Answer: Its Potency is “inactive”.

Question: And the Potency (CP250)?
Answer: The Potency was “inactive”.

Question: What about the Potency (CP252) of the same compound?
Answer: Its Potency is “inactive”.

Question: What about the Potency (CP256) of the same compound?
Answer: Its Potency is “inactive”.

Question: And the Potency (CP262)?
Answer: Its Potency is “inactive”.

Question: What about the Potency (CP265) of the same compound?
Answer: The Potency was 10 µM (active).

Question: And the outcome (CP266)?
Answer: Its outcome is “inactive”.

Question: And the Potency (CP268)?
Answer: Its Potency is “inactive”.

Question: What about the Potency (CP286) of the same compound?
Answer: Its Potency is “inactive”.

Question: What about the Potency (CP291) of the same compound?
Answer: Its Potency is “inactive”.

Question: Which Potency (CP201) does the source give for `CC(C)(C)NCC(O)c1cc(Cl)c(N)c(C(F)(F)F)c1` (stereo not given) here?
Answer: The Potency was “inactive”.

Question: And the Potency (CP217)?
Answer: Its Potency is 11.2 µM (active).

Question: What about the Potency (CP237) of the same compound?
Answer: The Potency was 7.08 µM (active).

Question: What about the Potency (CP238) of the same compound?
Answer: Its Potency is 8.91 µM (active).

Question: And the Potency (CP247)?
Answer: The Potency was 10 µM (active).

Question: And the Potency (CP250)?
Answer: Its Potency is 10 µM (active).

Question: And the Potency (CP252)?
Answer: Its Potency is 8.91 µM (active).

Question: And the Potency (CP256)?
Answer: Its Potency is 11.2 µM (active).

Question: What about the Potency (CP260) of the same compound?
Answer: The Potency was 12.6 µM (active).

Question: What about the Potency (CP265) of the same compound?
Answer: The Potency was 8.91 µM (active).

Question: And the outcome (CP266)?
Answer: The outcome was “inactive”.

Question: What does the source list for `CC(C)(C)NCC(O)c1ccccc1Cl` (stereo not given)?
Answer: Potency (CP201): inactive; Potency (CP211): inactive; Potency (CP237): 8.91 µM (active); Potency (CP250): inactive; Potency (CP256): inactive; Potency (CP262): inactive; Potency (CP265): inactive; Potency (CP268): inactive; Potency (CP269): inactive; Potency (CP286): inactive; Potency (CP291): inactive

Question: What does the source list for `COC(=O)C(c1ccccc1)C1CCCCN1` (stereo not given)?
Answer: Potency (CP201): inactive; Potency (CP203): inactive; Potency (CP211): inactive; Potency (CP215): inactive; Potency (CP217): inactive; Potency (CP237): 12.6 µM (active); Potency (CP238): inactive; Potency (CP247): inactive; Potency (CP250): inactive; Potency (CP252): inactive; Potency (CP256): inactive; Potency (CP260): inactive; Potency (CP265): inactive; outcome (CP266): inactive; Potency (CP268): inactive; Potency (CP269): inactive; Potency (CP286): inactive

Question: Which results are given for `C=CCN1C[C@H](C)N([C@H](c2ccc(C(=O)N(CC)CC)cc2)c2cccc(OC)c2)C[C@H]1C`?
Answer: Potency (CP194): inactive; Potency (CP201): inactive; Potency (CP203): inactive; Potency (CP211): inactive; Potency (CP215): inactive; Potency (CP237): 12.6 µM (active); Potency (CP238): inactive; outcome (CP266): inactive; Potency (CP268): inactive; Potency (CP269): inactive; Potency (CP291): inactive

Question: With `C[C@](O)(CS(=O)(=O)c1ccc(F)cc1)C(=O)Nc1ccc(C#N)c(C(F)(F)F)c1` as the compound, how does the Potency (CP194) read?
Answer: The Potency was “inactive”.

Question: And the Potency (CP201)?
Answer: The Potency was “inactive”.

Question: What about the Potency (CP211) of the same compound?
Answer: Its Potency is “inactive”.

Question: And the Potency (CP215)?
Answer: Its Potency is “inactive”.

Question: And the Potency (CP217)?
Answer: Its Potency is “inactive”.

Question: And the Potency (CP237)?
Answer: The Potency was “inactive”.

Question: What about the Potency (CP238) of the same compound?
Answer: Its Potency is “inactive”.

Question: And the Potency (CP247)?
Answer: The Potency was “inactive”.

Question: What about the Potency (CP250) of the same compound?
Answer: Its Potency is “inactive”.

Question: What about the Potency (CP252) of the same compound?
Answer: Its Potency is “inactive”.

Question: What about the Potency (CP256) of the same compound?
Answer: Its Potency is “inactive”.

Question: What about the Potency (CP260) of the same compound?
Answer: Its Potency is “inactive”.

Question: What about the Potency (CP262) of the same compound?
Answer: Its Potency is “inactive”.

Question: What about the Potency (CP265) of the same compound?
Answer: Its Potency is “inactive”.

Question: And the outcome (CP266)?
Answer: Its outcome is “inactive”.

Question: And the Potency (CP268)?
Answer: The Potency was “inactive”.

Question: And the Potency (CP269)?
Answer: Its Potency is “inactive”.

Question: What about the Potency (CP286) of the same compound?
Answer: Its Potency is “inactive”.

Question: What about the Potency (CP291) of the same compound?
Answer: Its Potency is “inactive”.
